The values below come from PubChem BioAssay (NCI).

The panel holds about 79,000 compounds, 15% with a hit somewhere; the sample as a whole holds those more often. Values without a mark were called inactive. Calls of active or inactive are those of the source. No stated cut-off is given here; in the data, active means growth inhibition above about 70%; inactive means the rest.

A short description of assay [1]: NCI Yeast Anticancer Drug Screen. Data for the rad50 strain (AID 155).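 Further: 0% = growth of vehicle-only cultures of the same strain.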 Conditions: S. cerevisiae rad50 strain growth inhibition, stronger effect = higher value. A digest of the protocol: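 Genetically altered yeast (DNA repair pathway); compound treatment; growth inhibition vs vehicle ctrl.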
Assay [2] is described as follows: NCI Yeast Anticancer Drug Screen. Data for the mec2-1 strain (AID 157). Conditions: S. cerevisiae mec2-1 strain, stronger effect = higher value. The gist of the method: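 Compounds were applied to mec2-1 yeast cells. Their growth was then compared with that of vehicle-treated cultures to give growth inhibition.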
Assay [3] in a line: NCI Yeast Anticancer Drug Screen. Data for the sgs1 mgt1 strain (AID 161).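 Further: 0% = growth of cultures given vehicle only.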 Conditions: S. cerevisiae sgs1 mgt1 strain, stronger effect = higher value. A digest of the protocol:
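Yeast cells carrying a defined DNA-repair defect were exposed to test compounds. Growth inhibition was measured relative to vehicle-treated controls.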

A short description of assay [4]: NCI Yeast Anticancer Drug Screen. Data for the cln2 rad14 strain (AID 165).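 Further: 0% = growth equal to vehicle treated cultures.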 Conditions: S. cerevisiae cln2 rad14 strain, stronger effect = higher value. The gist of the method: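 Strain: cln2 rad14 yeast, altered in cell cycle control and DNA damage repair. Read-out: growth inhibition vs vehicle.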
Assay [5] can be described thus: NCI Yeast Anticancer Drug Screen. Data for the bub3 strain (AID 167). Conditions: S. cerevisiae bub3 mutant strain, stronger effect = higher value. The gist of the method:
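Yeast carrying a defined mutation is treated with each compound, and growth is compared with that of vehicle-exposed cells to give inhibition.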

Assay [6] can be described thus: NCI Yeast Anticancer Drug Screen. Data for the mlh1 rad18 strain (AID 175). The settings on record: S. cerevisiae mlh1 rad18 strain growth inhibition, stronger effect = higher value. A digest of the protocol: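 A repair-deficient yeast strain is exposed to test compound, and growth is scored relative to vehicle-treated controls.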
Where [7] appears, read: at 5.0 µM (retest, dose inferred, filed as 0.5).
The mark [8] stands for this setting: at 50.0 µM (retest, dose inferred, filed as 5.0).

As to `CCC[CH2][Sn]([CH2]CCC)([O]C(=O)c1cccc(F)c1F)[O]C(=O)c1cccc(F)c1F`, the growth inhibition is 73% (active) in assay [1] (setting [7]); 73% (active) in assay [1] (setting [8]); 86.6% (active) in assay [1] (at 50.0 µM); 62% in assay [2] (setting [7]); 62% in assay [2] (setting [8]); 88% (active) in assay [2] (at 50.0 µM). For the same molecule, the growth inhibition in assay [3] (setting [7]) is 78% (active); in assay [3] (setting [8]), 78% (active); in assay [3] (at 50.0 µM), 86.5% (active); in assay [4] (setting [7]) it was 55%; in assay [4] (setting [8]) it was 55%; in assay [4] (at 50.0 µM) it was 88.7% (active). The growth inhibition in assay [5] (setting [7]) was 62%; in assay [5] (setting [8]), 62%; in assay [5] (at 50.0 µM), 87.9% (active); in assay [6] (setting [7]), 67%; in assay [6] (setting [8]), 67%; in assay [6] (at 50.0 µM) it was 86.4% (active).

Regarding `CCOC(=O)/N=C(\N)SCc1ccccc1`, the growth inhibition in assay [1] (setting [7]) was 21%; in assay [1] (setting [8]) it was 3%; in assay [1] (at 50.0 µM), 10.9%; in assay [2] (setting [7]), -4%; in assay [2] (setting [8]) it was -6%; in assay [2] (at 50.0 µM), 1.05%. Besides, the growth inhibition in assay [3] (setting [7]) was 13%; in assay [3] (setting [8]) it was -8%; in assay [3] (at 50.0 µM), -12.8%; in assay [4] (setting [7]) it was -7%; in assay [4] (setting [8]), -8%; in assay [4] (at 50.0 µM), -6.25%. In addition, the growth inhibition was 0% in assay [5] (setting [7]); -7% in assay [5] (setting [8]); 49.5% in assay [5] (at 50.0 µM); -3% in assay [6] (setting [7]); -2% in assay [6] (setting [8]); -5.95% in assay [6] (at 50.0 µM).

`O=[N+]([O-])c1ccccc1NC1CCN(CCCC2(c3ccc(F)cc3)OCCO2)CC1`: the growth inhibition in assay [1] (setting [7]) was 11%; in assay [1] (setting [8]) it was 96% (active); in assay [1] (at 50.0 µM) it was 99% (active); in assay [2] (setting [7]), 7%; in assay [2] (setting [8]), 94% (active); in assay [2] (at 50.0 µM), 98% (active). In addition, the growth inhibition in assay [3] (setting [7]) was 16%; in assay [3] (setting [8]), 99% (active); in assay [3] (at 50.0 µM) it was 98.6% (active); in assay [4] (setting [7]), 9%; in assay [4] (setting [8]) it was 94% (active); in assay [4] (at 50.0 µM), 93.3% (active). The growth inhibition was 10% in assay [5] (setting [7]); 97% (active) in assay [5] (setting [8]); 41.4% in assay [5] (at 50.0 µM); 11% in assay [6] (setting [7]); 94% (active) in assay [6] (setting [8]); 98.7% (active) in assay [6] (at 50.0 µM).

On to `O=C([O][Sb]([O]C(=O)C(Cl)(Cl)Cl)([c]1ccccc1)([c]1ccccc1)[c]1ccccc1)C(Cl)(Cl)Cl`, for which the growth inhibition in assay [1] (setting [7]) was 12%; in assay [1] (setting [8]), 76% (active); in assay [1] (at 50.0 µM), 41%; in assay [2] (setting [7]), 7%; in assay [2] (setting [8]), 56%; in assay [2] (at 50.0 µM), 29.2%. The growth inhibition in assay [3] (setting [7]) is 10%; in assay [3] (setting [8]), 77% (active); in assay [3] (at 50.0 µM), 67.1%; in assay [4] (setting [7]), -5%; in assay [4] (setting [8]), 55%; in assay [4] (at 50.0 µM) it was 11.9%. For the same molecule, the growth inhibition was 6% in assay [5] (setting [7]); 76% (active) in assay [5] (setting [8]); -69.9% in assay [5] (at 50.0 µM); 3% in assay [6] (setting [7]); 79% (active) in assay [6] (setting [8]); 66.7% in assay [6] (at 50.0 µM).

With `COC(=O)c1ccccc1CC1Cc2cccc(C)c2C1=O` (stereo not given), the growth inhibition is -2% in assay [1] (setting [7]); 28% in assay [1] (setting [8]); 65.2% in assay [1] (at 50.0 µM); -3% in assay [2] (setting [7]); 47% in assay [2] (setting [8]); 51% in assay [2] (at 50.0 µM). The growth inhibition is 14% in assay [3] (setting [7]); 64% in assay [3] (setting [8]); 67.6% in assay [3] (at 50.0 µM); -2% in assay [4] (setting [7]); 11% in assay [4] (setting [8]); 24.4% in assay [4] (at 50.0 µM). Further, the growth inhibition was 5% in assay [5] (setting [7]); 80% (active) in assay [5] (setting [8]); 79.7% (active) in assay [5] (at 50.0 µM); 1% in assay [6] (setting [7]); 40% in assay [6] (setting [8]); 76% (active) in assay [6] (at 50.0 µM).

As to `CC(=O)Oc1ccc2c(c1)CCC1C2CCC2(C)C1CCC21CO1` (stereo not given), the growth inhibition in assay [1] (setting [7]) is -4%; in assay [1] (setting [8]), 60%; in assay [1] (at 50.0 µM), 89.7% (active); in assay [2] (setting [7]) it was -6%; in assay [2] (setting [8]) it was 18%; in assay [2] (at 50.0 µM) it was 28.6%. Also, the growth inhibition is -3% in assay [3] (setting [7]); 54% in assay [3] (setting [8]); 73.4% (active) in assay [3] (at 50.0 µM); 1% in assay [4] (setting [7]); 11% in assay [4] (setting [8]); 52.2% in assay [4] (at 50.0 µM). In addition, the growth inhibition in assay [5] (setting [7]) is 3%; in assay [5] (setting [8]), 44%; in assay [5] (at 50.0 µM) it was 83% (active); in assay [6] (setting [7]), -6%; in assay [6] (setting [8]), 29%; in assay [6] (at 50.0 µM), 66.7%.

Turning to `CCN(CC)CCNc1ccc(C)c2sc3ccc(OC)cc3c(=O)c12`, the growth inhibition in assay [1] (setting [7]) is 32%; in assay [1] (setting [8]), 94% (active); in assay [1] (at 50.0 µM) it was 90.7% (active); in assay [2] (setting [7]) it was 22%; in assay [2] (setting [8]) it was 97% (active); in assay [2] (at 50.0 µM) it was 89.2% (active). Further, the growth inhibition in assay [3] (setting [7]) is 23%; in assay [3] (setting [8]), 98% (active); in assay [3] (at 50.0 µM), 17.2%; in assay [4] (setting [7]), 16%; in assay [4] (setting [8]), 87% (active); in assay [4] (at 50.0 µM), 30.9%. For the same molecule, the growth inhibition is 31% in assay [5] (setting [7]); 99% (active) in assay [5] (setting [8]); 1% in assay [5] (at 50.0 µM); 32% in assay [6] (setting [7]); 98% (active) in assay [6] (setting [8]); 93% (active) in assay [6] (at 50.0 µM).

Turning to `CN=C1NS(=O)(=O)c2ccccc21`, the growth inhibition in assay [1] (setting [7]) is 2%; in assay [1] (setting [8]), 0%; in assay [1] (at 50.0 µM), 15.8%; in assay [2] (setting [7]), 8%; in assay [2] (setting [8]), 1%; in assay [2] (at 50.0 µM), -6.15%. Also, the growth inhibition in assay [3] (setting [7]) is 4%; in assay [3] (setting [8]), -1%; in assay [3] (at 50.0 µM), 3.4%; in assay [4] (setting [7]), 0%; in assay [4] (setting [8]) it was 2%; in assay [4] (at 50.0 µM), 19.1%. The growth inhibition in assay [5] (setting [7]) is 11%; in assay [5] (setting [8]) it was 39%; in assay [5] (at 50.0 µM) it was -0.85%; in assay [6] (setting [7]), 0%; in assay [6] (setting [8]), 8%; in assay [6] (at 50.0 µM), -2.4%.

For `CC(NC(=O)OCc1ccccc1)C(=O)NNc1ccccc1Cl` (stereo not given), the growth inhibition is 88% (active) in assay [1] (setting [7]); 96% (active) in assay [1] (setting [8]); 97.5% (active) in assay [1] (at 50.0 µM); 9% in assay [2] (setting [7]); 99% (active) in assay [2] (setting [8]); 96.8% (active) in assay [2] (at 50.0 µM). Also, the growth inhibition in assay [3] (setting [7]) was 49%; in assay [3] (setting [8]), 99% (active); in assay [3] (at 50.0 µM) it was 91.4% (active); in assay [4] (setting [7]), 29%; in assay [4] (setting [8]) it was 68%; in assay [4] (at 50.0 µM), 98.2% (active). Also, the growth inhibition in assay [5] (setting [7]) is 73% (active); in assay [5] (setting [8]), 42%; in assay [5] (at 50.0 µM), 97.5% (active); in assay [6] (setting [7]) it was 96% (active); in assay [6] (setting [8]) it was 99% (active); in assay [6] (at 50.0 µM) it was 97.5% (active).

For the molecule `COc1cc(C(=O)C2OC2c2ccc(Cl)cc2)c([N+](=O)[O-])cc1OC` (stereo not given), the growth inhibition is 25% in assay [1] (setting [7]); 51% in assay [1] (setting [8]); 54% in assay [1] (at 50.0 µM); 22% in assay [2] (setting [7]); 47% in assay [2] (setting [8]); 26.4% in assay [2] (at 50.0 µM). Moreover, the growth inhibition in assay [3] (setting [7]) is 24%; in assay [3] (setting [8]), 61%; in assay [3] (at 50.0 µM), 54%; in assay [4] (setting [7]) it was 36%; in assay [4] (setting [8]), 57%; in assay [4] (at 50.0 µM), 58.5%. In addition, the growth inhibition in assay [5] (setting [7]) was 15%; in assay [5] (setting [8]) it was 51%; in assay [5] (at 50.0 µM), 36.8%; in assay [6] (setting [7]), 36%; in assay [6] (setting [8]), 85% (active); in assay [6] (at 50.0 µM) it was 64.2%.
